The results in this text go back to PubChem BioAssay (NCI).

Among the test systems are NCI-H23 lung; NCI-H226 lung; NCI-H322M lung; HOP-62 NSCLC; NCI-H460 lung; HOP-92 NSCLC; NCI-H522 lung; A549/ATCC NSCLC; 786-0 renal; COLO 205 colon.
What all share (test): NCI-60 one-dose screen, 48 h (100 = growth as untreated, 0 = no growth, -100 = all killed)

SMILES strings stand for the structures. Values joined by “and” are separate entries in the source; they are usually repeats but may differ in a detail not shown here. Equal entries are not always repeated. Compounds without any hit were thinned out: in the full panel of roughly 83,000, 20% have a hit.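 How to read the values: 0–100, growth inhibition (40 = 60% inhibited); 0, no net growth; -100 to 0, cell death (-40 = 40% of starting cells died; -100 = all dead).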 Values without a mark were called inactive. Active and inactive are the calls of the source. How the source made its calls: active means growth percent below 10; inactive means the rest.

Consider `CCCCCO/N=C\c1c2c(O)c3c(O)c(C)c4c(c3c1O)C(=O)C(C)(O/C=C\C(OC)C(C)C(OC(C)=O)C(C)C(O)C(C)C(O)C(C)/C=C\C=C(\C)C(=O)N2)O4` (stereo not given), for which the growth in the experiment on NCI-H23 lung (10 µM unless noted) is 19.7%; in the experiment on NCI-H226 lung (10 µM unless noted) it was 26.9%; with NCI-H322M lung (10 µM unless noted) it was 53.2%; in the experiment with HOP-62 NSCLC (10 µM unless noted), 34.7%; with NCI-H460 lung (10 µM unless noted), 5.62% (active); with HOP-92 NSCLC (10 µM unless noted), -5.96% (active). Moreover, the results for the growth with NCI-H522 lung (10 µM unless noted), with A549/ATCC NSCLC (10 µM unless noted) and in the experiment on 786-0 renal (10 µM unless noted) were 6.3% (active), 20.9% and 31.6%, respectively.

Take `CC(=O)/C=C/c1ccc(OCc2ccc(Cl)cc2)cc1`: the growth was 90.9% in the experiment on NCI-H23 lung (10 µM); 37.1% in the experiment on NCI-H23 lung (100 µM); 100% in the experiment with NCI-H226 lung (10 µM); 49.6% in the experiment with NCI-H226 lung (100 µM); 110% in the experiment with HOP-62 NSCLC (10 µM); 44.9% in the experiment with HOP-62 NSCLC (100 µM). Besides, the growth was 101% in the experiment with NCI-H460 lung (10 µM); 26.1% in the experiment on NCI-H460 lung (100 µM); 91.8% in the experiment with HOP-92 NSCLC (10 µM); 11% with HOP-92 NSCLC (100 µM); 90.4% in the experiment with NCI-H522 lung (10 µM); -3.06% (active) in the experiment with NCI-H522 lung (100 µM). In addition, the growth in the experiment with A549/ATCC NSCLC (10 µM) is 75.9%; in the experiment with A549/ATCC NSCLC (100 µM), 34.1%; in the experiment on 786-0 renal (10 µM), 88.1%; with 786-0 renal (100 µM), 51.2%; with COLO 205 colon (10 µM), 122%; in the experiment with COLO 205 colon (100 µM), -21.9% (active).

Turning to `CCOC(=O)C1=C(C)N=C2SC=C(c3ccc(F)cc3)N2[C@H]1c1cn(-c2ccccc2)nc1-c1ccc(Cl)cc1`, the growth was 102% in the experiment with NCI-H23 lung (10 µM unless noted); 96.4% in the experiment with NCI-H226 lung (10 µM unless noted); 88.6% with NCI-H322M lung (10 µM unless noted); 86.8% in the experiment with HOP-62 NSCLC (10 µM unless noted); 102% in the experiment on NCI-H460 lung (10 µM unless noted); 61.6% in the experiment on HOP-92 NSCLC (10 µM unless noted). In addition, the growth in the experiment on NCI-H522 lung (10 µM unless noted) is 83.4%; in the experiment with A549/ATCC NSCLC (10 µM unless noted), 77.8%; in the experiment with 786-0 renal (10 µM unless noted) it was 87.6%.

`CC12CCC(C(=O)CC1=O)C2(C)C` (stereo not given): the growth in the experiment with NCI-H23 lung (10 µM unless noted) is 108% and 97.9%; with NCI-H226 lung (10 µM unless noted), 95.8%; with NCI-H322M lung (10 µM unless noted) it was 112% and 97.3%; in the experiment on HOP-62 NSCLC (10 µM unless noted) it was 110%; in the experiment on NCI-H460 lung (10 µM unless noted), 104% and 114%; in the experiment on HOP-92 NSCLC (10 µM unless noted), 102% and 94.9%. The growth in the experiment with NCI-H522 lung (10 µM unless noted) was 103% and 153%; in the experiment on A549/ATCC NSCLC (10 µM unless noted), 101% and 103%; with 786-0 renal (10 µM unless noted), 104% and 96.6%.

As to `Cc1cc(N2CCN(CC(=O)Nc3ccc4c(ccn4Cc4ccccc4)c3)CC2)nc(N2CCCCCC2)n1`, the growth was 53.2% with NCI-H23 lung (10 µM unless noted); 57.4% in the experiment with NCI-H226 lung (10 µM unless noted); 77.9% in the experiment on NCI-H322M lung (10 µM unless noted); 59.8% in the experiment on HOP-62 NSCLC (10 µM unless noted); 40% with NCI-H460 lung (10 µM unless noted); 0.991% (active) in the experiment on HOP-92 NSCLC (10 µM unless noted). Besides, the growth was 62.4% in the experiment with NCI-H522 lung (10 µM unless noted), 46.3% with A549/ATCC NSCLC (10 µM unless noted) and 79.4% in the experiment with 786-0 renal (10 µM unless noted).

Take `CCOC(=O)c1nc2c3ccccc3cnn2c1C(=O)c1ccc(OC)cc1`: the growth is 84.4% with NCI-H23 lung (10 µM unless noted); 81.9% in the experiment on NCI-H226 lung (10 µM unless noted); 101% with NCI-H322M lung (10 µM unless noted); 77.4% in the experiment with HOP-62 NSCLC (10 µM unless noted); 103% in the experiment on NCI-H460 lung (10 µM unless noted); 86.5% in the experiment with HOP-92 NSCLC (10 µM unless noted). Also, the growth with NCI-H522 lung (10 µM unless noted) was 95.2%; in the experiment on A549/ATCC NSCLC (10 µM unless noted), 87.2%; with 786-0 renal (10 µM unless noted), 102%.

Take `Nn1c(-c2ccc(Cl)cc2)nc2c(-c3ccc(Cl)cc3)nc3ccc(Cl)cc3c2c1=O`: the growth in the experiment on NCI-H23 lung (10 µM unless noted) is 56.3%; with NCI-H226 lung (10 µM unless noted), 1.77% (active); in the experiment on NCI-H322M lung (10 µM unless noted), 35.3%; in the experiment with HOP-62 NSCLC (10 µM unless noted), -78.2% (active); in the experiment on NCI-H460 lung (10 µM unless noted), -63.2% (active); in the experiment with HOP-92 NSCLC (10 µM unless noted), 27.4%. Also, the growth is 48.9% in the experiment on NCI-H522 lung (10 µM unless noted), -61.2% (active) in the experiment with A549/ATCC NSCLC (10 µM unless noted) and -65.3% (active) with 786-0 renal (10 µM unless noted).

`C=CCOc1ccc(/C=C2\SC(=S)N(CCc3ccc(O)cc3)C2=O)cc1`: the growth in the experiment on NCI-H23 lung (10 µM unless noted) was 104%; with NCI-H226 lung (10 µM unless noted) it was 91.6%; with NCI-H322M lung (10 µM unless noted), 95.2%; in the experiment on HOP-62 NSCLC (10 µM unless noted) it was 106%; in the experiment on NCI-H460 lung (10 µM unless noted) it was 97.4%; in the experiment with HOP-92 NSCLC (10 µM unless noted), -2.76% (active). In addition, the growth in the experiment with NCI-H522 lung (10 µM unless noted) is 11%; with A549/ATCC NSCLC (10 µM unless noted) it was 88.8%; in the experiment on 786-0 renal (10 µM unless noted), 100%.

On to `C#Cc1cc(C(=O)Nc2ccc(CN3CCN(C)CC3)c(C(F)(F)F)c2)ccc1C`, for which the growth with NCI-H23 lung (10 µM unless noted) is 88.2%; with NCI-H226 lung (10 µM unless noted), 83.6%; with NCI-H322M lung (10 µM unless noted) it was 88.5%; in the experiment on HOP-62 NSCLC (10 µM unless noted), 88.5%; with NCI-H460 lung (10 µM unless noted), 71.6%; with HOP-92 NSCLC (10 µM unless noted), 58.5%. In addition, the growth in the experiment on NCI-H522 lung (10 µM unless noted) is 96.1%; in the experiment with A549/ATCC NSCLC (10 µM unless noted) it was 70.8%; in the experiment with 786-0 renal (10 µM unless noted), 52.2%.

In the case of `COc1cc(/C=C2\CCC/C(=C\c3cc(CN4CCCC4)c(O)c(OC)c3)C2=O)cc(CN2CCCC2)c1O`, the growth is 38.4% in the experiment with NCI-H23 lung (10 µM unless noted); 75.1% in the experiment on NCI-H226 lung (10 µM unless noted); 44.3% in the experiment with NCI-H322M lung (10 µM unless noted); 102% in the experiment on HOP-62 NSCLC (10 µM unless noted); 6.28% (active) with NCI-H460 lung (10 µM unless noted); 10.5% in the experiment on HOP-92 NSCLC (10 µM unless noted). The values for the growth in the experiment with NCI-H522 lung (10 µM unless noted), in the experiment with A549/ATCC NSCLC (10 µM unless noted) and with 786-0 renal (10 µM unless noted) were 46.1%, 43.7% and -4.39% (active), respectively.

Take `Cc1nc(-n2[nH]c(=O)ccc2=O)sc1N=Nc1ccccc1`: the growth with NCI-H23 lung (10 µM unless noted) is 103%; in the experiment on NCI-H226 lung (10 µM unless noted), 85.3%; in the experiment with NCI-H322M lung (10 µM unless noted) it was 97.3%; in the experiment on HOP-62 NSCLC (10 µM unless noted) it was 94.3%; with NCI-H460 lung (10 µM unless noted), 102%; in the experiment with HOP-92 NSCLC (10 µM unless noted), 96.6%. The figures for the growth with NCI-H522 lung (10 µM unless noted), in the experiment on A549/ATCC NSCLC (10 µM unless noted) and in the experiment with 786-0 renal (10 µM unless noted) were 103%, 104% and 94.4%, respectively.

In the case of `CN(C)CCNc1ncc(F)c(-c2cnc3cc(-c4cnn(C)c4)ccn23)n1`, the growth in the experiment with NCI-H23 lung (0.005 µM) was 101%; with NCI-H23 lung (30 µM), 56.9%; in the experiment with NCI-H226 lung (10 µM unless noted) it was 76.5% [30 µM]; in the experiment on NCI-H322M lung (0.005 µM) it was 95.6%; in the experiment on NCI-H322M lung (30 µM), 44.7%; in the experiment with HOP-62 NSCLC (0.005 µM), 103%. In addition, the growth in the experiment with HOP-62 NSCLC (30 µM) was 60.2%; in the experiment with NCI-H460 lung (0.005 µM), 101%; in the experiment on NCI-H460 lung (30 µM), 15.7%; with HOP-92 NSCLC (0.005 µM), 105%; in the experiment with HOP-92 NSCLC (30 µM) it was 61.4%; in the experiment with NCI-H522 lung (0.005 µM) it was 92.4%. The growth with NCI-H522 lung (30 µM) was 51.9%; in the experiment with A549/ATCC NSCLC (0.005 µM), 101%; with A549/ATCC NSCLC (30 µM), 34.3%; in the experiment on 786-0 renal (0.005 µM), 102%; with 786-0 renal (30 µM), 44.2%; with COLO 205 colon (10 µM unless noted) it was 25.8% [30 µM].

For `CCN(Cc1ccccc1)c1ccc(/C=C2\COc3ccccc3C2=O)cc1`, the growth in the experiment with NCI-H23 lung (10 µM) was 97.2%; in the experiment with NCI-H23 lung (100 µM), 37.1%; with NCI-H226 lung (10 µM), 95.4%; in the experiment on NCI-H226 lung (100 µM), 50.9%; in the experiment with NCI-H322M lung (10 µM unless noted) it was 75.9% [100 µM]; with HOP-62 NSCLC (10 µM), 89.6%. Further, the growth in the experiment on HOP-62 NSCLC (100 µM) is 56.8%; with NCI-H460 lung (10 µM), 100%; in the experiment with NCI-H460 lung (100 µM), 45.8%; in the experiment with HOP-92 NSCLC (10 µM), 85.9%; with HOP-92 NSCLC (100 µM), 23%; in the experiment on NCI-H522 lung (10 µM) it was 88.5%. Moreover, the growth in the experiment with NCI-H522 lung (100 µM) is 2.07% (active); with A549/ATCC NSCLC (10 µM) it was 99.4%; in the experiment with A549/ATCC NSCLC (100 µM) it was 47%; in the experiment on 786-0 renal (10 µM), 86.9%; in the experiment on 786-0 renal (100 µM), 54.5%; in the experiment on COLO 205 colon (10 µM) it was 106%. For the same compound, in the experiment on COLO 205 colon (100 µM), the growth is 38.9%.
